Source: PubChem BioAssay (EPA / NIEHS)
Active and inactive are the calls of the source. The calls were made as follows: active = hit-call score of the fitted dose curve at least 0.9, where 1 is the maximum; inactive = score below 0.9.

Assays:
[1] = read-out: Cyclin Dependent Kinase Inhibitor 1A (CDKN1A), CDKN1A (gene 1026); assay: LTEA_HepaRG_CDKN1A: Life Technologies and Expression Analysis (LTEA) Assay for Cyclin Dependent Kinase Inhibitor 1A (CDKN1A) using HepaRG (AID 2283450); conditions: mRNA level, 48 h; actives raise or lower the signal
Method in brief: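 Expression quantified by Fluidigm qRT-PCR with ACTB, GAPDH and POLR2A normalization, fitted bidirectionally against 0.5% DMSO. Cells: HepaRG, plated 48 h then treated 48 h in serum-free induction medium, top concentration 100 uM with half-log dilutions.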

[2] = read-out: Cyclin D1 (CCND1), CCND1 (gene 595); assay: LTEA_HepaRG_CCND1: Life Technologies and Expression Analysis (LTEA) Assay for Cyclin D1 (CCND1) using HepaRG (AID 2283451); conditions: mRNA level, 48 h; actives raise or lower the signal
Method in brief: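 Expression of CCND1 was quantified by qRT-PCR on Fluidigm arrays using ACTB, GAPDH and POLR2A as reference genes. HepaRG cultures, plated 48 h beforehand, were dosed for 48 h at up to 100 uM (half-log, 8 points) in 0.5% DMSO.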

[3] = read-out: catalase (CAT), CAT (gene 847); assay: LTEA_HepaRG_CAT: Life Technologies and Expression Analysis (LTEA) Assay for catalase (CAT) using HepaRG (AID 2283452); conditions: mRNA level, 48 h; actives raise or lower the signal
Method in brief: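 Expression of CAT was quantified by TaqMan qRT-PCR with ACTB/GAPDH/POLR2A normalization after 48 h chemical exposure of HepaRG. Eight-point half-log series, top 100 uM, in 0.5% DMSO; gain or loss fitted against vehicle.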

[4] = read-out: flavin-containing dimethylaniline monooxygenases 3 (FMO3), FMO3 (gene 2328); assay: LTEA_HepaRG_FMO3: Life Technologies and Expression Analysis (LTEA) Assay for flavin-containing dimethylaniline monooxygenases 3 (FMO3) using HepaRG (AID 2283453); conditions: mRNA level, 48 h; actives raise or lower the signal;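 as to AC50: differentiated human HepaRG liver cells in serum-free induction medium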
Method in brief: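 Differentiated HepaRG cells in serum-free induction medium, exposed 48 h in duplicate to 8 half-log concentrations up to 100 uM in 0.5% DMSO. FMO3 mRNA by qRT-PCR, normalized to ACTB, GAPDH, POLR2A; bidirectional fit vs DMSO.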

[5] = read-out: Cytochrome P450 (CYP1A1), CYP1A1 (gene 1543); assay: LTEA_HepaRG_CYP1A1: Life Technologies and Expression Analysis (LTEA) Assay for Cytochrome P450 (CYP1A1) using HepaRG (AID 2283454); conditions: mRNA level, 48 h; actives raise or lower the signal
Method in brief: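 CYP1A1 transcript levels measured by Fluidigm qRT-PCR against three housekeeping genes, 48 h after chemical dosing of human HepaRG cells (highest concentration 100 uM, half-log steps, 0.5% DMSO vehicle). Gain or loss of signal fitted relative to DMSO.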

[6] = read-out: CFLAR gene, CFLAR (gene 8837); assay: LTEA_HepaRG_CFLAR: Life Technologies and Expression Analysis (LTEA) Assay for CFLAR gene using HepaRG (AID 2283455); conditions: mRNA level, 48 h; actives raise or lower the signal
Method in brief: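 HepaRG, 48 h exposure, 8-pt conc-response (100 uM top, half-log), 0.5% DMSO vehicle, duplicates. CFLAR expression by qRT-PCR; ACTB/GAPDH/POLR2A normalization; gain or loss fit vs DMSO baseline.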

[7] = read-out: Forkhead box O1 (FOXO1), FOXO1 (gene 2308); assay: LTEA_HepaRG_FOXO1: Life Technologies and Expression Analysis (LTEA) Assay for Forkhead box O1 (FOXO1) using HepaRG (AID 2283456); conditions: mRNA level, 48 h; actives raise or lower the signal
Method in brief: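 Readout is FOXO1 transcript level by multiplexed qRT-PCR against three housekeeping genes, curve-fitted in both directions relative to 0.5% DMSO vehicle. Human HepaRG cultures received chemicals for 48 h, up to 100 uM in half-log steps.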

[8] = read-out: Forkhead box O3 (FOXO3), FOXO3 (gene 2309); assay: LTEA_HepaRG_FOXO3: Life Technologies and Expression Analysis (LTEA) Assay for Forkhead box O3 (FOXO3) using HepaRG (AID 2283459); conditions: mRNA level, 48 h; actives raise or lower the signal
Method in brief: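 HepaRG, 48 h post-dose; 8 conc., half-log from 100 uM, 0.5% DMSO, duplicates; serum-free induction medium. Readout: FOXO3 mRNA, TaqMan qRT-PCR, housekeeping-normalized. Bidirectional curve fit vs DMSO baseline.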

[9] = read-out: ABC Transporter (ABCB1), ABCB1 (gene 5243); assay: LTEA_HepaRG_ABCB1: Life Technologies and Expression Analysis (LTEA) Assay for ABC Transporter (ABCB1) using HepaRG (AID 2283460); conditions: mRNA level, 48 h; actives raise or lower the signal
Method in brief: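 Expression of ABCB1 was quantified by qRT-PCR against three housekeeping genes after human HepaRG cultures received test chemicals for 48 hours. Concentrations spanned eight half-log steps topping at 100 uM in 0.5% DMSO; gain or loss of signal was fitted relative to vehicle.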

[10] = read-out: growth arrest and DNA damage 45 (GADD45B), GADD45B (gene 4616); assay: LTEA_HepaRG_GADD45B: Life Technologies and Expression Analysis (LTEA) Assay for growth arrest and DNA damage 45 (GADD45B) using HepaRG (AID 2283461); conditions: mRNA level, 48 h; actives raise or lower the signal
Method in brief: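 Transcript level quantified by Fluidigm TaqMan qRT-PCR with three housekeeping genes for normalization, analyzed for up- or down-regulation against 0.5% DMSO. HepaRG cultures dosed 48 h at eight half-log concentrations up to 100 uM, duplicates.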

[11] = read-out: ABC Transporter (ABCC3), ABCC3 (gene 8714); assay: LTEA_HepaRG_ABCC3: Life Technologies and Expression Analysis (LTEA) Assay for ABC Transporter (ABCC3) using HepaRG (AID 2283462); conditions: mRNA level, 48 h; actives raise or lower the signal
Method in brief: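 Transcript level by TaqMan qRT-PCR, normalised to three housekeeping genes, fitted in both directions relative to vehicle. Chemicals tested in duplicate at eight half-log concentrations up to 100 uM for 48 h on HepaRG cells (0.5% DMSO).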

[12] = read-out: ABC Transporter (ABCB11), ABCB11 (gene 8647); assay: LTEA_HepaRG_ABCB11: Life Technologies and Expression Analysis (LTEA) Assay for ABC Transporter (ABCB11) using HepaRG (AID 2283463); conditions: mRNA level, 48 h; actives raise or lower the signal
Method in brief: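 ABCB11 transcript levels are read by Fluidigm TaqMan qRT-PCR after 48 h chemical treatment of human HepaRG cells. Concentrations span 100 uM downward in half-log steps with 0.5% DMSO; gain or loss is fitted against DMSO controls.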

[13] = read-out: ABC Transporter (ABCC2), ABCC2 (gene 1244); assay: LTEA_HepaRG_ABCC2: Life Technologies and Expression Analysis (LTEA) Assay for ABC Transporter (ABCC2) using HepaRG (AID 2283464); conditions: mRNA level, 48 h; actives raise or lower the signal
Method in brief: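 Endpoint is ABCC2 transcript level from qRT-PCR, normalized to three housekeeping genes and fitted bidirectionally relative to DMSO. Human HepaRG cells received test chemical for 48 h at up to 100 uM (8 points, half-log steps, 0.5% DMSO), duplicate wells.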

[14] = read-out: Broad substrate specificity ATP-binding cassette transporter ABCG2 (Homo sapiens) (UniProt Q9UNQ0); assay: LTEA_HepaRG_ABCG2: Life Technologies and Expression Analysis (LTEA) Assay for ABC Transporter (ABCG2) using HepaRG (AID 2283465); conditions: mRNA level, 48 h; actives raise or lower the signal
Method in brief: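 Read-out is ABCG2 mRNA induction or loss quantified by qRT-PCR after 48 h chemical treatment of human HepaRG cells, normalized to three housekeeping genes. Concentrations reached 100 uM top in half-log steps; fitting was bidirectional against 0.5% DMSO.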

[15] = read-out: ATP-citrate lyase (ACLY), ACLY (gene 47); assay: LTEA_HepaRG_ACLY: Life Technologies and Expression Analysis (LTEA) Assay for ATP-citrate lyase (ACLY) using HepaRG (AID 2283466); conditions: mRNA level, 48 h; actives raise or lower the signal
Method in brief: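 HepaRG, 48 h exposure, 8-pt half-log dilutions (top 100 uM), 0.5% DMSO. Readout: ACLY mRNA, TaqMan qRT-PCR, housekeeping-normalized (ACTB/GAPDH/POLR2A). Bidirectional curve fit vs DMSO.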

[16] = read-out: Peroxisomal acyl-coenzyme A oxidase 1 (ACOX1) gene, ACOX1 (gene 51); assay: LTEA_HepaRG_ACOX1: Life Technologies and Expression Analysis (LTEA) Assay for Peroxisomal acyl-coenzyme A oxidase 1 (ACOX1) gene using HepaRG (AID 2283467); conditions: mRNA level, 48 h; actives raise or lower the signal
Method in brief: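 Measured by qRT-PCR against three housekeeping genes: ACOX1 transcript change in human HepaRG cells after 48 h dosing. Concentrations ran up to 100 uM in half-log steps. Curves were fitted bidirectionally relative to 0.5% DMSO.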

[17] = read-out: Alkaline Phosphatase, Placental (ALPP) gene, ALPP (gene 250); assay: LTEA_HepaRG_ALPP: Life Technologies and Expression Analysis (LTEA) Assay for Alkaline Phosphatase, Placental (ALPP) gene using HepaRG (AID 2283468); conditions: mRNA level, 48 h; actives raise or lower the signal;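 as to AC50: differentiated human HepaRG liver cells in serum-free induction medium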
Method in brief: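 ALPP transcript level, measured by qRT-PCR and normalized to three housekeeping genes (ACTB, GAPDH, POLR2A), after 48 h dosing of differentiated HepaRG in serum-free induction medium. Top concentration 100 uM with half-log dilutions (8 points, 0.5% DMSO, duplicates); bidirectional fitting relative to DMSO.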

[18] = read-out: Bcl-2 (BAD) gene, BAD (gene 572); assay: LTEA_HepaRG_BAD: Life Technologies and Expression Analysis (LTEA) Assay for Bcl-2 (BAD) gene using HepaRG (AID 2283469); conditions: mRNA level, 48 h; actives raise or lower the signal
Method in brief: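 BAD transcript change, measured by qRT-PCR against three housekeeping genes and fitted in both directions relative to 0.5% DMSO, after 48 h chemical treatment of human HepaRG liver cells at concentrations up to 100 uM.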

[19] = read-out: growth arrest and DNA damage 45 (GADD45A), GADD45A (gene 1647); assay: LTEA_HepaRG_GADD45A: Life Technologies and Expression Analysis (LTEA) Assay for growth arrest and DNA damage 45 (GADD45A) using HepaRG (AID 2283458); conditions: mRNA level, 48 h; actives raise or lower the signal
Method in brief: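 Differentiated HepaRG cells exposed 48 h in serum-free induction medium to 8 concentrations, top 100 uM in half-log steps, 0.5% DMSO. GADD45A mRNA quantified by qRT-PCR, normalized to ACTB, GAPDH and POLR2A; bidirectional fit versus DMSO.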

[20] = CEETOX_H295R_TESTO: CeeTox H295R High-throughput Steroidogenesis Assay for Testosterone (TESTO) (AID 2283457); conditions: actives raise or lower the signal
Method in brief: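 Testosterone secreted into the medium over 48 h by H295R cells (maximum passage 10) was quantified by LC-MS/MS after MTBE extraction. Fitted in both directions against DMSO, with concentrations diluted until MTT viability was ≥70%.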

Measured: AC50

Sequence of Broad substrate specificity ATP-binding cassette transporter ABCG2 (Homo sapiens) (Q9UNQ0 whole entry, looked up): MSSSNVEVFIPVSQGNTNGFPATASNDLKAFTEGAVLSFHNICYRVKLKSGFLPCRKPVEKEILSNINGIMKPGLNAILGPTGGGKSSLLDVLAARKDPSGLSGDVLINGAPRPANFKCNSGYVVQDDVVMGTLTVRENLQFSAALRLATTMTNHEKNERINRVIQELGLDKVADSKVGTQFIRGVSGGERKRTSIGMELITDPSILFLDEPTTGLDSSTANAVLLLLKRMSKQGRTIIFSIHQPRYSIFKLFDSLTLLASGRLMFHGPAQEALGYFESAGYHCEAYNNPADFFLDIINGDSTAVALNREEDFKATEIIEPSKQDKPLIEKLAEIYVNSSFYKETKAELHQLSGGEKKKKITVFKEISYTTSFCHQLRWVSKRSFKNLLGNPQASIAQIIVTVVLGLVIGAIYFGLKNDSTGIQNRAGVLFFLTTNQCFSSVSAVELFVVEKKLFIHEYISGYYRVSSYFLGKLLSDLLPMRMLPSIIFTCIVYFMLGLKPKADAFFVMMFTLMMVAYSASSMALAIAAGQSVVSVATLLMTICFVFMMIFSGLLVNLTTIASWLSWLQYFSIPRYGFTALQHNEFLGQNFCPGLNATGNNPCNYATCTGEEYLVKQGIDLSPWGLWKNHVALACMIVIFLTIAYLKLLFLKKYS

COP(=S)(OC)Oc1ccc([N+](=O)[O-])c(C)c1
active: [5] 50 µM
not listed: [19] | [20]
inactive: all other assays above

CSC(=O)c1c(C(F)F)nc(C(F)(F)F)c(C(=O)SC)c1CC(C)C
active: [4] 86.8 µM | [5] 17.1 µM | [12] 49.8 µM | [13] 9.66 µM | [15] 77.9 µM | [17] 49.8 µM
not listed: [1] | [20]
inactive: all other assays above

COCc1cnc(C2=NC(C)(C(C)C)C(=O)N2)c(C(=O)O)c1 (stereo not given)
active: [5] 65.5 µM
not listed: [17]
inactive: all other assays above
